Molecules are shown by their SMILES. In all, about 320,000 compounds went through this assay and about 22,000 (6.9%) were called active. A call without a number means that no potency is given here. About 27% were inconclusive and are not listed. Calls come from the whole dose curve; as a rule, active = well fitted inhibition curve with a large enough effect; inconclusive = small, poorly fitted or top-dose-only effect, or another doubt; inactive = no such curve, though single readings can be large or run the other way. For the sample, actives were picked, then their nearest neighbours and some compounds at random.
Potency is the fitted concentration of half-maximal effect.

This experiment is described as follows: Primary qHTS for delayed death inhibitors of the malarial parasite plastid, 96 hour incubation. As to conditions: P. falciparum luciferase reporter growth; series mostly up to 28.7 µM. The essentials: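 Two-generation exposure (96 h) targets delayed-death phenotype. Reporter parasites carrying integrated firefly luciferase, in red cells at 2% hematocrit and 0.05% parasitemia final, kept at 37 C, 5% CO2; luminescence loss indicates inhibition.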
On the technique in general: Quantitative high-throughput screening tests each substance at several concentrations.
On to `O=[N+]([O-])c1ccc2c(c1)C(O)n1nc(-c3ccccc3)nc1S2` (configuration not stated), for which the Potency result was “inactive”. Still for that read-out and setting: as for `O=C(Nc1nc2ccc([N+](=O)[O-])cc2s1)c1ccc(S(=O)(=O)N2CCCc3ccccc32)cc1`, the entry is “inactive”. Regarding `CC(=O)N1c2ccc(S(=O)(=O)N3CCCC(C(=O)Nc4cccc(Cl)c4)C3)cc2CC1C` (configuration not stated), the Potency entry was “inactive”. On the same count and under the same terms, as for `Cc1ccc(-n2ncc3c2CCCC3NC(=O)c2cnccn2)cc1C` (configuration not stated), the entry is “inactive”; as for `CSc1sc(C(=O)NNC(=O)c2ccc(Cl)cc2)c2c1C=CCC2`, “inactive”; as for `CCn1nccc1C(=O)Nc1ccc(S(=O)(=O)NC23CC4CC(CC(C4)C2)C3)cc1`, 6.57 µM (active). Consider `C[n+]1ccc(C(=O)NCc2ccccc2)cc1`, for which the Potency entry is “inactive”. For the molecule `Cc1cc(=O)n2nc(N3CCCC(C(=O)N4CCN(C)CC4)C3)sc2n1` (configuration not stated), the Potency entry was “inactive”.

As to `Cc1ccccc1N1CCN(Cc2nc(Cc3ccccc3F)no2)CC1`, the Potency result is “inactive”. Consider `CCOC(=O)C1CCN(Cc2ccc(-c3ccccc3)cc2)CC1`, for which the Potency result was “inactive”. Turning to `COc1ccc(C(=O)NCCCN2CCOCC2)cc1Br`, the Potency entry was “inactive”. The same measure, in the same setting: as for `COCCN1CCN(C(=O)c2cc(COc3ccc(F)cc3Cl)on2)CC1`, the entry is “inactive”; as for `COc1ccc(N=C2SC(C(=O)Nc3ccc(F)cc3)CC(=O)N2C)cc1` (configuration not stated), “inactive”; as for `O=C(O)C1CCCN1C1=NS(=O)(=O)c2ccccc21` (configuration not stated), “inactive”.

As for `COc1ccc(C(=O)Nc2ccccc2C(=O)NCc2ccco2)cc1`, the Potency entry is “inactive”. The same measure, in the same setting: as for `Cc1ccc(-c2nc3ccccc3[nH]c2=O)cc1`, the entry is “inactive”. On the same count and under the same terms, then `O=C(O)CC(c1ccccc1F)N1Cc2ccccc2C1=O` (configuration not stated), with “inactive”; and `CN1CN(C)c2ccc([N+](=O)[O-])c3cccc1c23`, with “inactive”; and `O=C(O)c1ccc(OCC2CCCO2)cc1` (configuration not stated), with “inactive”.

As for `Cc1ccc(C)c2[nH]c(=O)c(CN(Cc3cccnc3)C(=S)NCc3ccco3)cc12`, the Potency was 3.7 µM (active). Turning to `O=C(Nc1nnc(S(=O)(=O)N2CCOCC2)s1)c1cccc(Br)c1`, the Potency entry was “inactive”.

For `CCN(CC(=O)Nc1ccccc1C(=O)NC1CC1)Cc1cccs1`, the Potency entry was “inactive”. Still for that read-out and setting: as for `Cc1nn(CCOc2ccc(Br)cc2)c(C)c1[N+](=O)[O-]`, the figure is 13.1 µM (active); as for `CC1CC(=O)N(CC(=O)Nc2cccc(Cl)c2)c2ccccc2S1(=O)=O` (configuration not stated), “inactive”; as for `COc1cc(C(=O)OCC(=O)N(CC(C)C)C2CCS(=O)(=O)C2)ccc1OCC(C)C` (configuration not stated), “inactive”. The same measure, in the same setting: as for `COc1ccc(NC2CCCN(C(=O)c3ccncc3)C2)cc1` (configuration not stated), the entry is “inactive”; as for `O=C(NCC(=O)N1CCCC(C(F)(F)F)C1)c1ccccc1F` (configuration not stated), “inactive”. Regarding `Cc1ccc(OCc2nc3ccccc3n2C)cc1`, the Potency result was “inactive”.

On to `COc1ccc(Cn2nnc3c(=O)[nH]c(C4CCN(C(=O)c5ccccc5Cl)CC4)nc32)cc1`, for which the Potency entry is “inactive”. Still for that read-out and setting: then `COc1cc(NS(=O)(=O)c2ccc(NC(=O)c3ccc([N+](=O)[O-])cc3)cc2)ncn1`, with “inactive”; and `Cn1nc(C(F)(F)F)c(-c2ccc(F)cc2)c1NC(=O)CSCC(=O)O`, with “inactive”. Consider `CC(Sc1nncs1)C(=O)NCc1ccc2c(c1)OCO2` (configuration not stated), for which the Potency was 13.1 µM (active).

On to `CC(=O)N(C)c1ccc(NC(=O)C(F)(F)F)cc1`, for which the Potency entry is “inactive”. Same read-out and setting: as for `CC1C(=O)N(Cc2ccccc2)c2ccccc2N1C(=O)c1ccccc1` (configuration not stated), the entry is “inactive”; as for `COc1cccc(N(CC(=O)NC2CCCC2)C(=O)Cn2nnc(-c3ccc(C)cc3)n2)c1`, “inactive”; as for `COC(=O)c1cccc(N2C(=O)C3C4C=CC(CC4)C3C2=O)c1` (configuration not stated), “inactive”. Take `O=C(COc1ccc(Cl)cc1)NCCS(=O)(=O)N1CCN(c2ccc(F)cc2)CC1`: the Potency result was “inactive”. In the case of `CNC(=O)c1[nH]cnc1C(=O)N[C@@H](CC(C)C)C(=O)OC(C)(C)C`, the Potency result was “inactive”. In the case of `C=CCOc1ccc(/C=C/C(=O)OCC(=O)NC(C)c2ccc(F)cc2)cc1` (configuration not stated), the Potency result is “inactive”.

As to `Cc1ccc(N(C(=O)CC2NC(=O)NC2=O)C2(C(=O)NC3CCCC3)CCCCC2)cc1` (configuration not stated), the Potency result is “inactive”. For `COc1ccccc1Cn1c(CO)nc2ccccc21`, the Potency result was “inactive”. Still for that read-out and setting: then `CCCOC(=O)c1[nH]c2c(c1C)C(=O)CC(c1cccs1)C2` (configuration not stated), with 9.28 µM (active); and `COc1cc2c(cc1O)[C@H](Cc1ccc(Oc3cc(C[C@@H]4NCCc5cc(OC)c(O)cc54)ccc3O)cc1)NCC2`, with 0.415 µM (active). Turning to `COc1ccc(-n2cc(CN(C)Cc3n[nH]c(=O)[nH]3)c(-c3cccc(F)c3)n2)cc1`, the Potency result is “inactive”. `COc1ccc2c(c1OC)C(=O)N(c1ccc(O)cc1)C2`: the Potency result is “inactive”. On to `O=C1CCC(C(=O)N2CCCCO2)CN1Cc1cccc(C(F)(F)F)c1` (configuration not stated), for which the Potency entry is “inactive”. For the molecule `O=C(CN1CCN(C2CCS(=O)(=O)C2)CC1)N1N=C(c2ccc(Cl)cc2)CC1c1ccco1` (configuration not stated), the Potency result is “inactive”. Still for that read-out and setting: as for `COc1cc(NC(=O)CSC(=S)N2CCCC2)c(OC)cc1Cl`, the entry is “inactive”; as for `O=C(NCc1ccccc1CN1CCCC1)c1cccc(S(=O)(=O)Nc2ccc(F)cc2)c1`, 10.4 µM (active); as for `NS(=O)(=O)c1ccc(NC(=S)N2CCCC2)cc1`, “inactive”.

As for `CCc1ccc2c(c1)C(c1ccc([N+](=O)[O-])cc1)=NNC(c1ccccc1)=N2`, the Potency result is “inactive”.

With `Cc1nc2c(c(=O)n1Cc1ccco1)c1nc3ccccc3nc1n2Cc1ccccc1`, the activity change, negative = inhibition is 27.6% [at 5.75 µM] (inactive).

`O=C(O)c1ccc(/C=C2\SC(=S)N(NC(=O)c3ccc(Br)cc3)C2=O)cc1`: the Potency entry was “inactive”. `Cc1cccc(N(Cc2ccccc2)C(=O)c2cc(S(=O)(=O)N3CCOCC3)ccc2F)c1`: the Potency is 11.7 µM (active).

As for `Cc1cccc(NC(=O)Nc2ccc(OCc3ccccc3)cc2)n1`, the Potency entry was “inactive”. The same measure, in the same setting: as for `COc1ccc(C(=O)OCC(=O)NCCCc2ccccc2)cc1OC`, the entry is “inactive”. For `O=C1OCC2=C1C(c1ccccc1)CC(=O)N2c1cccc(F)c1` (configuration not stated), the Potency result is “inactive”. The same measure, in the same setting: as for `CCN1C(=NCCc2cccnc2)N[C@@H](c2ccccc2)[C@H](C(=O)OC)[C@H]1C`, the figure is 7.38 µM (active); as for `CCN(CC)S(=O)(=O)c1ccc(N2CCOCC2)c(NC(=O)C(C)Oc2ccc(F)cc2)c1` (configuration not stated), 14.7 µM (active).

For `Cc1ccc(S(=O)(=O)c2c(N)n(C)c3nc4ccccc4nc23)cc1`, the Potency is 0.928 µM (active). Still for that read-out and setting: then `CCOc1c(OC)cccc1C(=O)NCC1(c2ccccc2)CCCC1`, with “inactive”.

On to `O=C(Cc1cccs1)N(CC1CCCO1)C1(C(=O)NC2CCCCC2)CCCCC1` (configuration not stated), for which the Potency entry was “inactive”.

Take `COc1ccc(NC(=S)N2CCCC(CO)C2)c(OC)c1` (configuration not stated): the Potency entry is “inactive”. As for `CNC(=O)c1ccc(NC(=O)c2cccc(C(F)(F)F)c2)cc1`, the Potency entry was “inactive”.

Consider `CCOc1ccccc1C1CC(c2ccc(Cl)cc2)Nc2nc(N)nn21` (configuration not stated), for which the Potency is 10.4 µM (active). On the same count and under the same terms, as for `CC(C)NC(=O)CSc1nnc(COc2ccccc2Cl)o1`, the entry is “inactive”; as for `O=C(Cc1ccsc1)N1CCN(S(=O)(=O)c2cc(C(F)(F)F)cc(C(F)(F)F)c2)CC1`, “inactive”. Turning to `Cc1cc(NC(=O)c2ccccc2C)no1`, the Potency result is “inactive”.

Take `COc1cc(C#Cc2ccc3cc(CCCO)oc(=O)c3c2)cc(OC)c1`: the Potency result was “inactive”. Consider `Cc1[nH]c2ccccc2c1C(=O)C(C)Sc1nnc(C2CC2)o1` (configuration not stated), for which the Potency is 4.15 µM (active). Same read-out and setting: as for `CCN(CC(=O)Nc1c(F)cccc1F)C(=O)c1ccc(-c2ccccc2)cc1`, the entry is “inactive”; as for `O=C(NCCN1CCOCC1)c1ccc(/C=C2\Sc3ccccc3N(Cc3ccc(F)cc3)C2=O)cc1`, “inactive”. Still for that read-out and setting: as for `Cn1c(-c2sccc2OCc2cccc(C(F)(F)F)c2)n[nH]c1=S`, the figure is 14.7 µM (active).

Take `O=C(CSc1nc2[nH]c(=O)[nH]c(=O)c2s1)Nc1cccc(F)c1`: the Potency result was “inactive”. For the molecule `CCOc1ccc(NC(=O)CCS(=O)(=O)c2ccc3c(c2)CCCN3C(=O)CC)cc1`, the Potency was 9.28 µM (active). Same read-out and setting: as for `COc1ccc([C@@H]2[C@@H]3C(=O)N(C(C)(C)C)C(=O)[C@@H]3[C@]3(Cc4ccccc4)C(=O)N(c4cccc(Br)c4)C(=O)N23)cc1`, the figure is 1.65 µM (active). Same read-out and setting: then `COc1cccc(-c2nc(CS(=O)(=O)CC(=O)NCCc3ccc(OC)c(OC)c3)c(C)o2)c1`, with “inactive”. On to `COc1ccccc1NC(=O)CCC(=O)OC(C)C(=O)c1ccccc1` (configuration not stated), for which the Potency result is “inactive”. In the case of `COc1ccc(C)cc1NC(=O)C(OC(=O)c1cccc(S(=O)(=O)N(C)c2ccccc2)c1)c1ccccc1` (configuration not stated), the Potency entry was “inactive”. On the same count and under the same terms, as for `CC1CCN(S(=O)(=O)c2ccc(S(=O)(=O)NCc3ccco3)cc2)CC1`, the entry is “inactive”; as for `Cc1ccc(S(=O)(=O)N(Cc2cccc([N+](=O)[O-])c2)C(=O)N2CCN(C)CC2)cc1`, “inactive”; as for `CCCCn1c(N)c(N(CCOC)C(=O)COc2c(C)cccc2C)c(=O)[nH]c1=O`, “inactive”. For the molecule `COC(=O)c1cccc(N(C(=O)CNC(=O)c2cccs2)C(C(=O)NCC2CCCO2)c2ccc(OC)c(OC)c2)c1` (configuration not stated), the Potency result was “inactive”. The same measure, in the same setting: then `O=S(=O)(Nc1ccc(-n2cnnn2)cc1)c1ccc(Cl)cc1`, with “inactive”. As to `COCCN(CCOC)c1nc(N)c2c(N)nc3c(c2c1C#N)CC(=O)N3Cc1ccc(Cl)cc1`, the Potency was 2.62 µM (active).

Regarding `CCC1CCCCN1C(=O)CSc1nc2c(c(=O)n(C)c(=O)n2C)n1C` (configuration not stated), the Potency entry was “inactive”.

Regarding `COC(=O)COc1ccc(S(=O)(=O)N2CCOCC2)cc1`, the Potency result was “inactive”.

Turning to `CCN(CC)CCCNC(=O)c1cc2c(=O)[nH]c3ccc(C)cc3c2s1`, the Potency result is “inactive”. On the same count and under the same terms, then `CNC(=O)C1CC(=O)N(Cc2ccc3c(c2)OCO3)C(=Nc2ccc(F)cc2)S1` (configuration not stated), with 6.57 µM (active). Still for that read-out and setting: then `Cc1nn(C)c(C)c1NS(=O)(=O)c1ccc(OC(F)(F)F)cc1`, with “inactive”; and `CC/C(=N\NC(=O)c1c(C)nc2ccccn12)c1ccc(Cl)cc1`, with “inactive”; and `COc1ccc(NC(=O)CN(C)C(=O)Cc2coc3cc(C)c(C)cc23)cc1`, with “inactive”. Same read-out and setting: then `CN(C)c1nc(NN)nc(Nc2ccc(F)cc2)n1`, with “inactive”; and `CC(C)(C)OC(=O)N/N=C/c1cn(-c2ccccc2)nc1-c1cccnc1`, with 2.33 µM (active). Take `COc1ccc(C)cc1Nc1n[n+](-c2ccccc2)c(-c2cccc(Cl)c2Cl)s1`: the Potency is 13.1 µM (active).

Regarding `COc1ccc(NC(=O)CC2C(=O)NC3CCCCC3N2C(=O)c2ccc(F)cc2)cc1` (configuration not stated), the Potency result is “inactive”. In the case of `CC(=C/c1ccccc1)/C=N/NC(=O)c1cc(C)oc1C`, the Potency is 9.28 µM (active).

`Cc1ccc2[nH]cc(CCNC(=O)C3CCCCC3)c2c1`: the Potency result was “inactive”.

As for `CCOC(=O)c1cn[nH]c1NC(=S)Nc1ccccc1`, the Potency result is “inactive”. On the same count and under the same terms, then `CCNC(=O)N1CCN(S(=O)(=O)c2ccc3c(c2)OCCCO3)CC1`, with “inactive”. The same measure, in the same setting: then `Cc1ccc(N=Nc2c(C)[nH]n(-c3ccccc3)c2=O)cc1`, with “inactive”; and `Cc1cccc(CN2CCC(CNC(=O)Nc3ccc(F)c(Cl)c3)CC2)c1`, with “inactive”.

The values above are taken from PubChem BioAssay AID504834 (National Center for Advancing Translational Sciences (NCATS), 2011).
